PubChem BioAssay (Tox21)
Where “and” joins values, the source holds several entries; their conditions need not be identical. Identical values can stand only once. Records with an inconclusive call do not appear. Where a call stands in place of a potency, no number is given. Where a structure was tested more than once in an assay, its records may differ in their call. Calls of active or inactive are those of the source. Unless noted, calls follow the shape of the full dose curve.

Experiments:
[1] = Nuclear factor erythroid 2-related factor 2/antioxidant responsive element (Nrf2/ARE) small molecule agonists: qHTS cell viability counter screen in human keratinocytes (AID 1919968; active = well fitted curve in the direction sought with a large enough effect in the repeat runs; an effect the other way counts as inactive or inconclusive; also: nearly all actives have a fitted effect of over 55% in size)
In short: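 After a 5 h attachment period, ARE-reporter keratinocytes were dosed with compounds in DMSO and then cultured 23 h at 37 C. Cell viability came from CellTiter-Fluor signal read after a further 1 h.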

[2] = Nuclear factor erythroid 2-related factor 2/antioxidant responsive element (Nrf2/ARE) small molecule agonists: luciferase reporter gene qHTS assay in human keratinocytes (AID 1919969); also: nearly all actives have a fitted effect of over 35% in size; also: potency is read from the fitted curve at half-maximal effect
[3] = target: Gonadotropin-releasing hormone receptor (Homo sapiens) (UniProt P30968); assay: Human gonadotropin-releasing hormone receptor (GnRHR) small molecule agonists, calcium flux assay in GnRHR-HEK293 cells (AID 1920063); also: nearly all actives have a fitted effect of over 35% in size
In short: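 We seeded human GnRHR-expressing HEK293 cells for 18 hours, loaded them with calcium dye for an hour at 37 C, added test compounds, and recorded fluorescence intensity kinetically for three minutes.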

[4] = target: KiSS-1 receptor (Homo sapiens) (UniProt Q969F8); assay: Human kisspeptin (KISS1R) small molecule agonists, calcium flux assay in KISS1R-HEK293 cells (AID 1920064; active = well fitted curve in the direction sought with a large enough effect in the repeat runs; an effect the other way counts as inactive or inconclusive)
In short: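 Kinetic calcium assay, 1 s sampling over 3 min at Ex/Em 480/540, in HEK293 cells engineered with human KISS1R; compounds delivered in DMSO after 1 h dye loading.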

[5] = G protein-coupled receptor (GPCR) small molecule agonists, calcium flux assay: HEK293 wild type cell line counter screen (AID 1920065)
In short: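 Calcium-sensitive dye, loaded 1 h at 37 C into cells cultured 18 h, reports compound-evoked calcium release as fluorescence (Ex/Em 480/540), measured over 3 min. Agonist mode; 15-point titrations, triplicate.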

[6] = p53 small molecule agonists, cell-based qHTS assay with human liver microsomes: qHTS cell viability counter screen (AID 1963579); also: nearly all actives have a fitted effect of over 45% in size
In short: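 In this multiplexed counter screen, the reporter plates were subsequently treated with CellTiter-Glo so that cell viability, reflected by luminescence, could be recorded for p53RE-bla cells dosed 16 h with compounds under microsomal activation (HLM and NADPH).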

[7] = p53 small molecule agonists, cell-based qHTS assay with rat liver microsomes: qHTS cell viability counter screen (AID 1963580); also: nearly all actives have a fitted effect of over 45% in size
In short: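 p53RE-bla HCT-116 cells (4,000/well) rested 5 h at 37 C, then given Tox21 compounds in DMSO with rat liver microsomes (0.5 mg/mL final) plus NADPH (0.5 mg/mL final) for 16 h at 37 C. Viability read by CellTiter-Glo luminescence after 30 min at room temperature.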

[8] = p53 small molecule agonists, cell-based qHTS assay: qHTS cell viability counter screen (AID 1963581); also: nearly all actives have a fitted effect of over 45% in size
In short: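 Following 5 h attachment, HCT-116 p53RE-bla cells took up compound for 16 h at 37 C; the reporter was read with B/G FRET substrate (2 h RT), and viability then via CellTiter-Glo ATP luminescence.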

[9] = p53 small molecule agonists, cell-based qHTS assay (AID 1963582; active = well fitted activation curve with a large enough effect in the signal ratio in the repeat runs, not every such curve was filed as active; the % refers to the signal ratio)
In short: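 In this cell-based concentration-response screen, a p53 response element drives beta-lactamase; cells received DMSO-borne compounds after 5 h culture and were incubated a further 16 h before FRET substrate development.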

[10] = target: 5-hydroxytryptamine receptor 2A (Homo sapiens) (UniProt P28223); assay: 5-hydroxytryptamine receptor 2A (HTR2A) small molecule antagonists, cell-based qHTS assay (AID 1963586); also: nearly all actives have a fitted effect of over 45% in size
In short: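 Antagonist-mode intracellular calcium assay: DOI (4 nM) added after 5 min compound pre-incubation at room temperature to dye-loaded HTR2A-CHO cells. Fluorescence followed for 3 min, sampled every second.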

[11] = target: 5-hydroxytryptamine receptor 2A (Homo sapiens) (UniProt P28223); assay: 5-hydroxytryptamine receptor 2A (HTR2A) small molecule agonists, cell-based qHTS assay (AID 1963587); also: nearly all actives have a fitted effect of over 30% in size
In short: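 HTR2A-CHO cells, plated 18 h at 37 C/5% CO2, dye-loaded 1 h at 37 C; compounds in DMSO added by pin tool (agonist mode). Intracellular calcium flux read as kinetic fluorescence on FDSS over 2 min at 1 s intervals.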

[12] = target: Muscarinic acetylcholine receptor M1 (Homo sapiens) (UniProt P11229); assay: Cholinergic receptor muscarinic 1 (CHRM1) small molecule antagonists, cell-based qHTS assay (AID 1963588); also: nearly all actives have a fitted effect of over 40% in size; also: potency is read from the fitted curve at half-maximal effect
In short: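 CHRM1-CHO calcium-flux assay, antagonist mode. Cells were seeded 18 h, dye-loaded 1 h at 37 C and given compound for 5 min at RT, then acetylcholine was added at 50nM. FDSS fluorescence was read 3 min; 15 concentrations, three runs.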

[13] = target: Muscarinic acetylcholine receptor M1 (Homo sapiens) (UniProt P11229); assay: Cholinergic receptor muscarinic 1 (CHRM1) small molecule agonists, cell-based qHTS assay (AID 1963589); also: nearly all actives have a fitted effect of over 35% in size
In short: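 Measures agonist-induced intracellular calcium rise. Stable human CHRM1 CHO line, 1 h dye load at 37 C, compounds from DMSO, kinetic fluorescence read.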

[14] = target: Beta-2 adrenergic receptor (Homo sapiens) (UniProt P07550); assay: Adrenergic beta2 receptor (ADRB2) small molecule antagonists, cell-based qHTS assay (AID 1963592); also: series mostly up to about 92 µM; nearly all actives have a fitted effect of over 50% in size
In short: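 Cells (CHO, stable ADRB2 overexpression) incubated 18-20hr at 37C; compounds added from DMSO; agonist mix (1nM isoproterenol, 100uM IBMX, 25uM Ro-20-1724) added; 0.5hr RT; d2-cAMP and anti-cAMP-cryptate added; 1hr RT; 665/615 nm read.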

[15] = target: D(2) dopamine receptor (Homo sapiens) (UniProt P14416); assay: Dopamine D2 receptor (DRD2) small molecule agonists, cell-based qHTS assay (AID 1963594); also: nearly all actives have a fitted effect of over 35% in size
In short: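 HEK293 cells stably expressing DRD2 were cultured 24 h at 37 C, then given Ro20-1724 (0.1 mM final) and compounds for 10 min at room temperature. NKH477 (200nM) was then added for 30 min. cAMP was read by HTRF.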

[16] = target: D(2) dopamine receptor (Homo sapiens) (UniProt P14416); assay: Dopamine D2 receptor (DRD2) small molecule antagonists, cell-based qHTS assay (AID 1963595; active = well fitted inhibition curve with a large enough effect in the signal ratio in the repeat runs, with a control signal flat; the % refers to the signal ratio)
In short: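 Antagonism was scored as restored cAMP in HEK293-DRD2 cells. These cells were stimulated with 200 nM NKH477 and 12 nM quinpirole for 30 min at room temperature, in the presence of 0.1 mM Ro20-1724.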

[17] = p53 small molecule agonists, cell-based qHTS assay with rat liver microsomes (AID 1963578)
In short: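 With rat liver microsomes and NADPH present (0.5 mg/mL final each), p53RE-bla cells are treated with compound for 16 h at 37 C. LiveBLAzer detection mixture is then applied for 2 h at room temperature in the dark.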

[18] = cAMP Responsive Elements (CRE) small molecule agonists, cell-based qHTS assay (AID 1963590)
In short: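 A CRE-responsive beta-lactamase reporter in HEK 293T cells was used. Treatment ran 3 h at 37 C; detection used LiveBLAzer B/G FRET substrate for 2 h at room temperature.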

[19] = cAMP Responsive Elements (CRE) small molecule antagonists, cell-based qHTS assay (AID 1963591; active = well fitted inhibition curve with a large enough effect in the signal ratio in the repeat runs, not every such curve was filed as active; the % refers to the signal ratio)
In short: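 HEK293T cells carrying a CRE-driven beta-lactamase reporter receive compound and NKH477 (0.25 uM final) for 3 h. Fluorescence from LiveBLAzer B/G FRET substrate is read after 2 h at room temperature.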

[20] = target: Beta-2 adrenergic receptor (Homo sapiens) (UniProt P07550); assay: Adrenergic beta2 receptor (ADRB2) small molecule agonists, cell-based qHTS assay (AID 1963593);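 also: CHO cells stably overexpressing human ADRB2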
In short: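 CHO cells stably over-expressing ADRB2 were plated overnight at 37C, then dosed with compounds plus a stimulation mix containing 100uM IBMX and 25uM Ro-20-1724 for 0.5hr at room temperature. cAMP was measured by HTRF competition, 1hr.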

Chain of 5-hydroxytryptamine receptor 2A (Homo sapiens) (P28223 whole entry, looked up): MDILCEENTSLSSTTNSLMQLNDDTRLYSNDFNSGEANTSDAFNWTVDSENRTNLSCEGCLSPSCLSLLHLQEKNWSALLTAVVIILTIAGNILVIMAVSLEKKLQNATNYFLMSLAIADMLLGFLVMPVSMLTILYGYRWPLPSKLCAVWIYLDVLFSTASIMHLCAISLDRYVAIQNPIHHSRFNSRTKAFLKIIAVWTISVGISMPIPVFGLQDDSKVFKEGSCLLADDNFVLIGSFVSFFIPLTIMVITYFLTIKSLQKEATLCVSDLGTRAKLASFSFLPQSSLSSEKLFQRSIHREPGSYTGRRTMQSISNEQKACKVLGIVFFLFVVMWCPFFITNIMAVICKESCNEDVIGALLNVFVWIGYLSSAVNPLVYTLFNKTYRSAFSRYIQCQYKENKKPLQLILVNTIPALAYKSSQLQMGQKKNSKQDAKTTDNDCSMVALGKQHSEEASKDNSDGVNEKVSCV
Chain of KiSS-1 receptor (Homo sapiens) (Q969F8 whole entry, looked up): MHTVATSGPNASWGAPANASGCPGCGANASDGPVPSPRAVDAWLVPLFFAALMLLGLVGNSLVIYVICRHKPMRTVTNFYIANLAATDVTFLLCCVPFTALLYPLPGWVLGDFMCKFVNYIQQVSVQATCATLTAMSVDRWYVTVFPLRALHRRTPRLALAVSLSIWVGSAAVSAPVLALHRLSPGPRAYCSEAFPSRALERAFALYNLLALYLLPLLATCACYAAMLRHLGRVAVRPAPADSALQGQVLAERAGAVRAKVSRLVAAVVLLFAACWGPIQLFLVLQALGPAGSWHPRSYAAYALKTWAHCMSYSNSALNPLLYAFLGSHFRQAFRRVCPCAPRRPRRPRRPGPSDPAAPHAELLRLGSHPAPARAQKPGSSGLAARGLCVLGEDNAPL
Chain of Gonadotropin-releasing hormone receptor (Homo sapiens) (P30968 whole entry, looked up): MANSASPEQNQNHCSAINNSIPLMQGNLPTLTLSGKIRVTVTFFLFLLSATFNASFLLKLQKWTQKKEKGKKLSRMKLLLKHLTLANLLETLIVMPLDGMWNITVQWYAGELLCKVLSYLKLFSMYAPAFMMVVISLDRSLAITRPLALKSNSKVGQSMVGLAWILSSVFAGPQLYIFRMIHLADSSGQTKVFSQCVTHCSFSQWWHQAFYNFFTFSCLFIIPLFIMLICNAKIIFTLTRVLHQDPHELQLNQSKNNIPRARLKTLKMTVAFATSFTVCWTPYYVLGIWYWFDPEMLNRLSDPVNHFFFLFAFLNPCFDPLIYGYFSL
Chain of D(2) dopamine receptor (Homo sapiens) (P14416 whole entry, looked up): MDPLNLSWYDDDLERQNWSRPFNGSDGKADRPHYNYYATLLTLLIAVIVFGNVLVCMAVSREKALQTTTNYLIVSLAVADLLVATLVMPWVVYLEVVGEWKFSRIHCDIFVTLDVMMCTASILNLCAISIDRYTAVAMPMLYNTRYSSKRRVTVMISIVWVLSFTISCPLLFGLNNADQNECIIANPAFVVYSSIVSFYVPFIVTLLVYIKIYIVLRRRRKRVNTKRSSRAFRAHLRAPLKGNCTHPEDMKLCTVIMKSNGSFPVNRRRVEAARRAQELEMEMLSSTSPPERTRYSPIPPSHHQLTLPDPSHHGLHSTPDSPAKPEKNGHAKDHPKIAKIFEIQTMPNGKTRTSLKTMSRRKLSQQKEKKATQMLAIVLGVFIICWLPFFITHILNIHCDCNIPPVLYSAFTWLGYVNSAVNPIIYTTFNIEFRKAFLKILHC
Chain of Muscarinic acetylcholine receptor M1 (Homo sapiens) (P11229 whole entry, looked up): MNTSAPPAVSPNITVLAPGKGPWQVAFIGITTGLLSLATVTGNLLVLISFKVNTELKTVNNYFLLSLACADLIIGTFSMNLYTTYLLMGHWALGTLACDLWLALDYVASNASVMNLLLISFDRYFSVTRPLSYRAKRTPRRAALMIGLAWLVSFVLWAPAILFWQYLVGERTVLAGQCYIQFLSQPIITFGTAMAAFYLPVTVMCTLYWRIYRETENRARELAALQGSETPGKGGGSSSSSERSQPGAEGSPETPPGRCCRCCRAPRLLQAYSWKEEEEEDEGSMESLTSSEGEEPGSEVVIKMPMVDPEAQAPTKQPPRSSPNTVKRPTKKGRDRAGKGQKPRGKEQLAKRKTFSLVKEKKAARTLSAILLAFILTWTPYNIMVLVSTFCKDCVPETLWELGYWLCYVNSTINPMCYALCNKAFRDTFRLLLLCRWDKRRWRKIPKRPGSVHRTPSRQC
Chain of Beta-2 adrenergic receptor (Homo sapiens) (P07550 whole entry, looked up): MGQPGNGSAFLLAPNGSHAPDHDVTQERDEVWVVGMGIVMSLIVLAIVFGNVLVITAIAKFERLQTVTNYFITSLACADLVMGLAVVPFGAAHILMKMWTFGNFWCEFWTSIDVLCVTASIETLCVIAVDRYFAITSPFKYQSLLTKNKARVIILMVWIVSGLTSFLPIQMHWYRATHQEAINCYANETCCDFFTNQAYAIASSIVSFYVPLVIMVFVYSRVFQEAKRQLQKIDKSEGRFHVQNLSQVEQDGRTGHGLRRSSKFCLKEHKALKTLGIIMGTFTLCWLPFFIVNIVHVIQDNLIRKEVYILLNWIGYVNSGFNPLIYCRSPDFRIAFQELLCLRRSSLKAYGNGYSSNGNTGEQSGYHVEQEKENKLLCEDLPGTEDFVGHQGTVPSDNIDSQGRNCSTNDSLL

Row | SMILES | Potency [1] | Potency [2] | Potency [3] | Potency [4] | Potency [5] | Potency [6] | Potency [7] | Potency [8] | Potency [9] | Potency [10] | Potency [11] | Potency [12] | Potency [13] | Potency [14] | Potency [15] | Potency [16] | Potency [17] | Potency [18] | Potency [19] | Potency [20]
1 | CCOP(=S)(OCC)Oc1ccc2c(C)c(Cl)c(=O)oc2c1 | inactive | inactive and 10.6 µM (active) | inactive | inactive | inactive | inactive | inactive | inactive | inactive | inactive | inactive | inactive | inactive | inactive | inactive | inactive | – | – | – | –
2 | CCCCOCCOP(=O)(OCCOCCCC)OCCOCCCC | inactive | inactive | inactive | inactive | inactive | – | inactive | inactive | inactive | inactive | inactive | inactive | inactive | inactive | inactive | inactive | inactive | inactive | inactive | –
3 | O=Cc1cccc(Oc2ccccc2)c1 | inactive | inactive | inactive | inactive | inactive | inactive | inactive | inactive | – | inactive | inactive | inactive | inactive | inactive | inactive | – | – | inactive | inactive | inactive
4 | C[C@]12CC[C@H]3[C@@H](CC[C@@]45O[C@@H]4C(O)=C(C#N)C[C@]35C)[C@@H]1CC[C@@H]2O | inactive | 68.6 µM (active) and inactive | inactive | inactive | inactive | – | inactive | inactive | – | inactive | inactive | inactive | inactive | inactive | inactive | inactive | inactive | – | – | inactive
5 | CCNCC | inactive | inactive | inactive | inactive | inactive | inactive | inactive | inactive | – | inactive | inactive | inactive | inactive | inactive | inactive | inactive | – | inactive | inactive | inactive
6 | O=C(O)CC(O)(CC(=O)O)C(=O)O | inactive | inactive | inactive | inactive | inactive | inactive | inactive | inactive | inactive | – | – | – | – | inactive | inactive | inactive | – | inactive | inactive | –
7 | COP(=S)(OC)Oc1ccc([N+](=O)[O-])cc1 | inactive | inactive | inactive | inactive | inactive | inactive | inactive | inactive | inactive | inactive | inactive | inactive | inactive | inactive | inactive | – | – | – | inactive | inactive
8 | CCCCN(CCCC)SN(C)C(=O)Oc1cccc2c1OC(C)(C)C2 | inactive | 24.7 µM (active) and 54.5 µM (active) | inactive | inactive | inactive | inactive | inactive | inactive | – | inactive | inactive | inactive | inactive | inactive | inactive | – | – | – | inactive | inactive
9 | O=C(O)Cc1ccccc1 | inactive | inactive | inactive | inactive | inactive | inactive | inactive | inactive | – | inactive | inactive | 266 nM (active) and inactive | – | inactive | inactive | inactive | – | inactive | inactive | –
10 | OCCN(CCO)CCO | inactive | inactive | inactive | inactive | inactive | inactive | inactive | inactive | – | inactive | inactive | inactive | inactive | inactive | inactive | inactive | – | – | inactive | inactive
11 | C#CCN(C)[C@H](C)Cc1ccccc1 | inactive | inactive | inactive | inactive | inactive | inactive | inactive | inactive | – | – | – | – | – | inactive | – | inactive | – | inactive | inactive | inactive
12 | CC(=O)C=C(C)C | inactive | inactive | inactive | inactive | inactive | inactive | inactive | inactive | – | inactive | – | inactive | inactive | inactive | inactive | inactive | – | inactive | inactive | inactive
13 | O=c1[nH]c(=O)n(Cl)c(=O)n1Cl | inactive | inactive | inactive | inactive | inactive | inactive | inactive | inactive | – | inactive | inactive | inactive | inactive | inactive | inactive | inactive | – | inactive | inactive | –
14 | C[C@]12C=CC3=C4CCC(=O)C=C4CC[C@H]3[C@@H]1CC[C@@H]2O | inactive | 27.1 µM (active) and 58 µM (active) | inactive | inactive | inactive | inactive | inactive | inactive | – | – | – | – | – | inactive | inactive | inactive | – | – | – | –
15 | CCCCC(CC)COC(=O)Cl (configuration not stated) | inactive | inactive | inactive | inactive | inactive | inactive | inactive | inactive | – | inactive | inactive | inactive | inactive | inactive | inactive | inactive | – | inactive | inactive | –
16 | CCOP(=O)(OCC)SCCSCC | inactive | inactive and 68.6 µM (active) | inactive | inactive | inactive | inactive | inactive | – | inactive | – | inactive | inactive | inactive | inactive | inactive | inactive | – | inactive | inactive | inactive
